This note sets out measurements from the supplement of paper PMC9135407.

In this assay the test system is primary human hepatic stellate cells (donor 1). The assay can be described thus: scaled lipid accumulation score (0 = DMSO-like, 1 = nortriptyline-like); higher = stronger HSC inactivation (lipid re-accumulation), active = hit call of the paper. The conditions noted are these: 48 h.
The mark [1] stands for this setting: library stock concentration: 1 mM.
Where [2] appears, read: library stock concentration: 3.33 mM.
The mark [3] stands for this setting: library stock concentration: 10 mM.
The mark [4] stands for this setting: library stock concentration: 80 uM.
Setting [5] is: library stock concentration: 400 uM.
Where [6] appears, read: library stock concentration: 2 mM.

The structures appear in SMILES notation. Hit rate of the full screen: of about 5,800 compounds, about 620 (11%) showed activity. For the sample, actives were picked, then their nearest neighbours and some compounds at random. Unmarked numbers belong to inactive results.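 Rule for the calls: active = score above a cut-off or among the top three wells of a plate; in these data no inactive exceeds 0.85.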

Turning to `NC(=O)OCC(O)COc1ccc(Cl)cc1` (stereo not drawn) [Chlorphensin carbamate], the “scaled lipid accumulation score” value was at most 0.

With `CCOc1c2c(c(OCC)c3ccccc13)C(=O)N(c1ccc(CC(=O)NS(=O)(=O)c3ccccc3)cc1)C2`, the “scaled lipid accumulation score” value under setting [1] is at most 0.

As to `CCCCC/C=C\C/C=C\C/C=C\C/C=C\CCCCNC(=O)c1ccc(O)cc1`, the “scaled lipid accumulation score” value under setting [1] was at most 0.

In the case of `CCCCC(C)CC(O)/C=C/C1C(O)CC(O)C1CCCCCCC(=O)O` (stereo not drawn) [17,20-dimethyl Prostaglandin F1.alpha.], under setting [1], the “scaled lipid accumulation score” value is at most 0.

`Nc1cccc2c1CN(C1CCC(=O)NC1=O)C2=O` (stereo not drawn) [Lenalidomide (CC-5013)]: the “scaled lipid accumulation score” value is 0.003 under setting [2] and at most 0 under setting [3].

Consider `Nc1cccc2c1CN(C1CCC(=O)NC1=O)C2=O` (stereo not drawn) [Lenalidomide], for which the “scaled lipid accumulation score” value reads like this: under setting [4], 0.004; under setting [5], 0.005; under setting [6], at most -0.001; under setting [3], at most -0.001.

With `Nc1nc2[nH]cnc2c(=S)[nH]1` [Thioguanine], the “scaled lipid accumulation score” value reads like this: under setting [3], at most 0; (library stock concentration: 12 mM) at most 0.

On to `O=C(NCCCCCCNC(=O)ON=C1CCCCC1)ON=C1CCCCC1`, for which the “scaled lipid accumulation score” value is 0.062 under setting [3] and 0.056 (library stock concentration: 12.7 mM).

For `CNC(=O)c1ccc(Nc2cc(Nc3ccccc3S(=O)(=O)C(C)C)c3cc[nH]c3n2)nc1`, the “scaled lipid accumulation score” value is, setting by setting: under setting [4], 0.027; under setting [5], 0.02; under setting [6], 0.04; under setting [3], at most 0.

Turning to `Cc1coc2c1C(=O)C(=O)c1c-2ccc2c(C)cccc12` [Tanshinone I], the “scaled lipid accumulation score” value is, setting by setting: under setting [2], at most 0; under setting [3], at most 0.

`CCCCC/C=C\C/C=C\C/C=C\C/C=C\CCCC(=O)O` [Arachidonic acid (20:4, n-6)]: under setting [1], the “scaled lipid accumulation score” value is at most -0.021.

Consider `CCCCC/C=C\C/C=C\C/C=C\C/C=C\CCCC(=O)O` [Arachidonic Acid], for which, under setting [1], the “scaled lipid accumulation score” value was at most 0.

As to `COc1ccc(N(C(=O)Oc2cc(C(=O)Nc3cccc(C(F)(F)F)c3)ccc2C)c2ccnc(Nc3ccc(N4CCN(C)CC4)cc3)n2)c(OC)c1`, the “scaled lipid accumulation score” value runs as follows: under setting [4], 0.07; under setting [5], 0.248; under setting [6], 0.495; under setting [3], 0.396.

For `Cc1ccc(C(=O)Nc2cccc(C(F)(F)F)c2)cc1-c1ccc2nc(NCCN3CCOCC3)ncc2c1` [listing 1 of 2 here], the “scaled lipid accumulation score” value under setting [3] was 1.34 (active).

On to `Cc1ccc(C(=O)Nc2cccc(C(F)(F)F)c2)cc1-c1ccc2nc(NCCN3CCOCC3)ncc2c1` [listing 2 of 2 here], for which the “scaled lipid accumulation score” value under setting [5] is at most -0.005 and the “scaled lipid accumulation score” value under setting [6] was 0.748.

In the case of `CCCCCC(=O)/C=C/C=O` [4-oxo-2-Nonenal], the “scaled lipid accumulation score” value under setting [1] is at most 0.

Take `COc1ccc(-c2cc(=O)c3c(O)cc(O)cc3o2)cc1` [Acacetin]: the “scaled lipid accumulation score” value is at most 0. Moreover, the “scaled lipid accumulation score” value under setting [3] was at most -0.027.

With `Cc1cc(Nc2ncc(Cl)c(Nc3ccccc3S(=O)(=O)C(C)C)n2)c(OC(C)C)cc1C1CCNCC1` [Ceritinib], the “scaled lipid accumulation score” value reads like this: under setting [4], 0.312; under setting [5], 0.357; under setting [6], 0.663; under setting [3], at most 0.

For `Cc1cc(Nc2ncc(Cl)c(Nc3ccccc3S(=O)(=O)C(C)C)n2)c(OC(C)C)cc1C1CCNCC1`, the “scaled lipid accumulation score” value is 0.582 under setting [2] and 0.131 under setting [3].
